Measured values: PubChem BioAssay
For part of these data: Measured potencies and affinities stand elsewhere. Activity calls are given as the source filed them. Unless noted, the rule behind the calls is not given here.

Tests used:
[1] = molecular target: Cell division control protein 42 homolog (Homo sapiens) (UniProt P60953); assay: activated mutant Cdc42 GTP-binding inhibitors, dose response, biochemical, multiplex bead flow cytometry, Bodipy-FL-GTP (AID 1333;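 active = fitted half-maximal concentration within the tested dose range, moderate curve steepness, a statistically real signal drop, and little compound fluorescence or tag-binding interference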)
[2] = molecular target: Cell division control protein 42 homolog (Homo sapiens) (UniProt P60953); assay: wildtype Cdc42 GTP-binding inhibitors, dose response, biochemical, multiplex bead flow cytometry, Bodipy-FL-GTP (AID 1334;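 active = fitted half-maximal concentration within the tested range, moderate curve steepness, significant signal drop, and little compound fluorescence or bead-linkage interference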); settings: bead-based flow cytometry, Bodipy-FL-GTP binding to GST-Cdc42; at 100 µM (top of the series) unless noted
[3] = molecular target: GTPase HRas (Homo sapiens) (UniProt P01112); assay: inhibitors of GTP binding to wildtype Ras, dose response, biochemical, multiplex bead flow cytometry (AID 1335;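 active = fitted half-maximal concentration within 10 nM to 100 µM, steepness 0.5 to 2, significant signal drop, low assay interference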); settings: bead-based flow cytometry, Bodipy-GTP binding to GST-Ras; at 100 µM (top of the series) unless noted
[4] = tested on: Ras-related protein Rab-7a (dog), GTP binding; assay: Rab7 GTP binding inhibitors, potency, dose response, biochemical, wildtype, multiplex bead flow cytometry (AID 1336)
[5] = molecular target: Ras-related C3 botulinum toxin substrate 1 (Homo sapiens) (UniProt P63000); assay: wildtype Rac1 GTP binding inhibitors, dose response, biochemical, multiplex bead flow cytometry (AID 1340;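 active = dose curve with midpoint inside tested range, moderate steepness, plateau gap beyond fit error, low compound glow and bead-link interference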); settings: GST-Rac1 beads, Bodipy-FL-GTP binding; at 100 µM (top of the series) unless noted
[6] = molecular target: GTPase HRas (Homo sapiens) (UniProt P01112); assay: activated Ras mutant GTP binding inhibitors, dose response, biochemical, multiplex bead flow cytometry (AID 1341;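 active = dose-response curve with midpoint inside the tested range, moderate steepness, significant amplitude and little compound fluorescence or bead-attachment interference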;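 note: GST-tagged constitutively activated Ras mutant immobilized on beads and multiplexed with other GTPases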)

Cell division control protein 42 homolog (Homo sapiens), sequence (P60953 whole entry, looked up): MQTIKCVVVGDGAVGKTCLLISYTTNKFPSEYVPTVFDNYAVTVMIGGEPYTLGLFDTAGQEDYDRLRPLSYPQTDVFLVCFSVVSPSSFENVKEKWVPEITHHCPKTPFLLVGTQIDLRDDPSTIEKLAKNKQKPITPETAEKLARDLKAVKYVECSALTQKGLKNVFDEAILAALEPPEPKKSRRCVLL
GTPase HRas (Homo sapiens), sequence (P01112 whole entry, looked up): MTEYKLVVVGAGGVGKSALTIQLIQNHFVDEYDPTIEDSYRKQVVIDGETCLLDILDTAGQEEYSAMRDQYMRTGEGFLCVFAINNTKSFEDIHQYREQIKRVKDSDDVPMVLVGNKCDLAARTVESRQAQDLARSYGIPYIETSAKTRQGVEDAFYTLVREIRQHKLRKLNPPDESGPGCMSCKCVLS

SMILES	outcome [1]	fluorescence, percent of control (lower = inhibition) [2] [%]	GTP binding, percent of control [3] [%]	outcome [4]	GTP binding signal, raw median fluorescence (lower = inhibition) (MCF (arbitrary fluorescence units)) [5]	outcome [6]
O=C(Oc1cccc(O)c1)C1CCCCC1	inactive	36.8	81.6	inactive	296	inactive
Cc1ccccc1C(=O)Nc1cccc(C(=O)N/N=C/c2cc(Cl)cc([N+](=O)[O-])c2O)c1	inactive	25.1	74.6	inactive	191	inactive
S=c1[nH]nc(-c2ccc3ccccc3n2)n1-c1ccccc1Cl	inactive	45.1	60.2	inactive	165	inactive
COCCN1C(=O)/C(=C/c2ccc(N3CCCC3)cc2)SC1=S	inactive	64.2	106	inactive	311	inactive
CCCCCCn1nc(C(=O)OCC(=O)c2c(N)n(C)c(=O)n(C)c2=O)c2ccccc2c1=O	inactive	36	80.1	inactive	203	inactive
Cc1cc2ncn(CCC(=O)NC(C)(C)C)c2cc1C	inactive	40	88.1	inactive	320	inactive
COc1ccc(OCc2nc3c4cc(OC)c(OC)cc4nc(=S)n3[nH]2)cc1	inactive	31.9	75.5	inactive	186	inactive
CC(=O)NC1CC2CCCC(C1)N2C(=O)Nc1ccccc1 (stereo not given)	inactive	88.1	152	inactive	217	inactive
CN(/N=C/c1ccncc1)C1=NS(=O)(=O)c2ccccc21	inactive	53.9	32.4	inactive	181	inactive
O=C(N/N=C(\c1ccccc1)c1ccccn1)c1cccc([N+](=O)[O-])c1	inactive	31.4	68.7	inactive	143	inactive
COc1cccc(CNCc2sc(C(=O)O)cc2C)c1	inactive	62.1	87.2	inactive	33.8	inactive
COc1cc(/C=N/NC(=O)Nc2cccc3nsnc23)cc(OC)c1OC	inactive	60.6	105	inactive	126	inactive
CCOC(=O)c1cc(C(=O)OCC)c2ccccn2c1=O	inactive	42.1	87.2	inactive	246	inactive
CN(/N=C/c1ccco1)C1=NS(=O)(=O)c2ccccc21	inactive	32	74.9	inactive	206	inactive
COc1ccc(/C=N/NC(=O)c2ccncc2)cc1Cn1nc([N+](=O)[O-])c(Br)c1C	inactive	38.6	75.7	inactive	144	inactive
Cc1ccccc1/C=C1\SC(=S)N(/N=C/c2cc([N+](=O)[O-])ccc2O)C1=O	inactive	34.1	81.2	inactive	228	inactive
COc1ccc(OCCSc2nc3nc(C)cc(C)n3n2)cc1	inactive	45.5	87.4	inactive	178	inactive
O=C(O)c1ccc2c3c(cccc13)C(=O)N(OS(=O)(=O)c1ccccc1)C2=O	inactive	33.5	78.2	inactive	191	inactive
O=C(COC(=O)C1(c2ccccc2F)CCCC1)Nc1ncc(C(F)(F)F)cc1Cl	inactive	47.6	60.4	inactive	194	inactive
COc1cc(C(=S)NC2CCCCC2)ccc1O	inactive	46.9	62.4	inactive	209	inactive

SMILES	outcome [1]	fluorescence, percent of control (lower = inhibition) [2] [%]	GTP binding, percent of control [3] [%]	outcome [4]	GTP binding signal, raw median fluorescence (lower = inhibition) (MCF (arbitrary fluorescence units)) [5]	outcome [6]
COc1cccc(C(=O)O)c1OCc1ccccc1Br	inactive	57	201	inactive	53.6	inactive
CC(C)(C)NC(=O)c1ccc2nsnc2c1	inactive	52.7	66.2	inactive	213	inactive
Cc1cc2nc3c(=O)n(C4CCCCC4)c(=O)[nH]c3nc2cc1N	inactive	42.7	53.2	inactive	146	inactive
O=C(O)c1cccnc1SCc1cccc(Cl)c1	inactive	102	117	inactive	79.9	inactive
O=C(O)C1(NCc2ccccc2Cl)CCCCC1	inactive	66	91.3	inactive	34.5	inactive
Cc1ccc(N2C(=O)c3ccccc3C2Nc2cccnc2)nc1 (stereo not given)	inactive	37	84.5	inactive	272	inactive
O=C(O)c1ccc(CNCc2ccc(F)cc2)s1	inactive	61.1	84.5	inactive	34.7	inactive
CCOC(=O)CNC(=O)c1cccnc1SCCc1ccccc1	inactive	46.7	125	inactive	65	inactive
COc1cc(NC(=O)c2cccs2)c(OC)cc1NC(=O)CCC(=O)Nc1cccc2ncccc12	inactive	32.3	72.4	inactive	144	inactive
Cn1c(N/N=C/c2cccs2)nc2c1c(=O)n(Cc1ccccc1)c(=O)n2C	inactive	39.1	51.7	inactive	143	inactive
Cc1ccc(C(=O)O)c(NCc2c(C)cccc2C)n1	inactive	58.8	224	inactive	54.1	inactive
COc1ccc(OC)c(/C=N/NC(=O)c2ccc(Cn3cc([N+](=O)[O-])cn3)o2)c1	inactive	30.5	66.3	inactive	159	inactive
Cc1sc2ncnc(Sc3ccccc3C(=O)O)c2c1C	inactive	103	117	inactive	84.4	inactive
O=C(Oc1c(Br)cc(C(=S)N2CCOCC2)cc1Br)c1ccc(Cl)cc1	inactive	29.7	85	inactive	217	inactive
COc1ccc(C(=O)N[C@H](C(=O)OCc2cc(=O)oc3cc(C)ccc23)C(C)C)cc1	inactive	50.4	63.8	inactive	202	inactive
Fc1cccc(Nc2ncnc3[nH]ncc23)c1	inactive	30.9	72.3	inactive	177	inactive
COc1cc(/C=C/c2ccc3cccc([N+](=O)[O-])c3n2)ccc1OCC(=O)O	inactive	32.7	76.2	inactive	160	inactive
CC(C)(C)OC(=O)N[C@@H](Cc1ccccc1)c1nnc(S(=O)(=O)Cc2cccc(F)c2)o1	inactive	33	77	inactive	260	inactive
CC(=O)OC(C(=O)NC1CCCCC1)c1ccc(Cl)cc1 (stereo not given)	inactive	34.5	82.1	inactive	240	inactive
O=C(Nc1cccc2ccccc12)c1cnccn1	inactive	85.4	156	inactive	181	inactive

SMILES	outcome [1]	fluorescence, percent of control (lower = inhibition) [2] [%]	GTP binding, percent of control [3] [%]	outcome [4]	GTP binding signal, raw median fluorescence (lower = inhibition) (MCF (arbitrary fluorescence units)) [5]	outcome [6]
COc1cc([N+](=O)[O-])ccc1N=Nc1c(N)[nH]n(-c2ccccc2)c1=O	inactive	30.5	74.5	inactive	188	inactive
O=C(C[n+]1cccc(CNC(=O)c2ccc(OC(F)F)cc2)c1)Nc1ccccc1Cl	inactive	51.9	60.5	inactive	203	inactive
Cc1ccc(-n2c(=O)cc(N3CCN(C(=O)c4ccco4)CC3)[nH]c2=O)cc1	inactive	36.6	81.3	inactive	286	inactive
CCC(C)NC(=O)CSc1nc2n[nH]c(C)c2c(=N)n1-c1ccc(OC)cc1 (stereo not given)	inactive	36	48.9	inactive	111	inactive
CC(C)c1cc(NCc2ccccn2)n2c(nc3ccccc32)c1C#N	inactive	34.4	77.4	inactive	178	inactive
COc1cccc(N2CCN(C(=O)c3cccn4c(=O)c5c(C)c(C)sc5nc34)CC2)c1	inactive	32.1	72.9	inactive	163	inactive
Cc1cc(N/N=C/c2ccc(O)cc2O)nc(-c2ccccc2O)n1	inactive	40.3	48.8	inactive	143	inactive
O=C1Nc2ccc(Br)cc2C12NNc1ccccc1O2 (stereo not given)	inactive	33	77.8	inactive	182	inactive
COC(=O)C1=C(C)NC(=O)/C1=C\c1cc(C)n(-c2c(C)cccc2C)c1C	inactive	37	84.9	inactive	308	inactive
O=S(=O)(Cc1ccccc1)N1CCc2ccccc21	inactive	48.6	63.7	inactive	202	inactive
O=c1c2ccccc2nc2c3ccccc3c(NCCN3CCOCC3)nn12	inactive	42.6	52.2	inactive	132	inactive
CCCOC(=O)NC1CCS(=O)(=O)C1 (stereo not given)	inactive	99.8	159	inactive	198	inactive
Cc1cccc(OCCSc2nc3ccccc3n2CC(=O)O)c1C	inactive	58.6	87.7	inactive	30.5	inactive
COc1cccc(OCc2ccccc2Br)c1C(=O)O	inactive	51.9	206	inactive	46.4	inactive
O=C(COC(=O)/C=C/c1cccc([N+](=O)[O-])c1)NCc1ccc2c(c1)OCO2	inactive	34.8	82.9	inactive	254	inactive
CC(C)CCNC(=O)CN(CCCN1CCOCC1)C(=O)Cn1nnc(-c2ccc(F)cc2)n1	inactive	98.9	180	inactive	184	inactive
O=C1CS/C(=N/N=C2C3CC4CC(C3)CC2C4)N1	inactive	48.5	68.2	inactive	214	inactive
COc1ccc(C(=O)NC(=S)N2CC(C)OC(C)C2)cc1 (stereo not given)	inactive	54.3	68.1	inactive	216	inactive
COCCn1c(N)c(C(=O)Nc2sc3c(c2C(=O)OC)CCCC3)c2nc3ccccc3nc21	inactive	52	108	inactive	120	inactive
COc1cc(N2CCCC2)c(OC)cc1/C=C(/C#N)c1cccc(F)c1	inactive	137	214	inactive	210	inactive
